Pf Dd2 inh: qHTS Primary assay for Inhibitors of Plasmodium falciparum Dd2 growth in vitro. hit rate 4.3% among 120,000. Potency, µM (doses to about 28.9 µM), for inactives: at the highest dose activity, negative = inhibition, actives largely listed as inhibitors. P. falciparum Dd2 growth, SYBR Green, 72 h; active means well fitted inhibition curve with a large enough effect;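 further: plate controls were DMSO vehicle for no effect and reference drug for full effect; nearly all actives have a fitted effect of over 65% in size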
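Infected erythrocytes (Dd2, 0.3% parasitemia, 2.5% hematocrit final) are added to compound in RPMI-1640/Albumax II medium, grown 72 h at 37C in low oxygen, then lysed with saponin/Triton-X containing SYBR Green and read by fluorescence.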
An asterisk follows results filed as active; i = inactive; ! = not active in a repeat; [ ] = another dose, or the depositor's remark. This is one part of a sample in which hits are shown more often than they occur. Potency means the concentration at half of the fitted maximal effect.

SMILES	Pf Dd2 inh
CCOC(=O)C1CCCN(c2nc3c(S(=O)(=O)c4ccc(CC)cc4)nnn3c3ccc(Cl)cc23)C1 (stereo not drawn)	-30%
O=C(CN1CCCC1=O)N1CCC2(CC1)NCCc1c2[nH]c2ccccc12	19%
Cc1cc(C)n(CCc2nc3c4ccccc4nc(N4CCN(c5ccccc5F)CC4)n3n2)n1	39%
Cc1nc(Nc2ccc(Cl)cc2)cc(-c2ccccc2)n1	8.9µM*
O=C1N(CCc2ccccc2)c2ccccc2C12CCN(CC1CC1)C2 (stereo not drawn)	5µM*!
CCOc1ccc(NC(=O)CCn2c(-c3ccc(F)cc3)cc(C(C)=O)c2C)cc1	i
O=C(c1ccccc1Cl)N1CCC2(CC1)CC(O)CCO2 (stereo not drawn)	-1%
CC(=O)Nc1nc2n(n1)C(c1ccc(F)cc1)C=C(c1ccc(Cl)cc1)N2 (stereo not drawn)	10µM*
CC1=C[C@@H](CO)[C@H](C(C)C)C[C@H]1Cc1nnc(-c2cccnc2)o1	i
COc1ccc(C(=O)Nc2ccc(-c3noc([C@@H]4CCCN4Cc4ccccc4C)n3)cn2)cc1	-20%
CCOc1cccc(CN2C[C@@H](CO)[C@H](c3nc(C)no3)C2)c1	-23%
CCOc1ccc(CN(C)C2CCOc3ccccc32)cc1 (stereo not drawn)	-10%[44.1 µM]
O[C@]12CCNC[C@H]1CN(Cc1cccc(N3CCOCC3)c1)CC2	-4%
COc1ccc(NC(=O)c2c(NC(=O)c3cccc(C)c3)sc3c2CCC3)cc1	-10%
COc1ccc(CC(=O)NCC(c2ccc(Cl)cc2)N2CCOCC2)cc1 (stereo not drawn)	49%[0.594 µM]
O=C(Nc1cccc(C(F)(F)F)c1)c1nc2c(o1)CCN(Cc1ccccc1F)CC2	i
Cc1oc(-c2ccc(C(=O)Nc3cccc(C(F)(F)F)c3)cc2)nc1CSc1ccccc1	11µM*
Cc1cccc(OCCCSc2nc(-c3ccc(C(C)(C)C)cc3)nc3cc(=O)[nH]n23)c1C	10µM*
Cc1ncnc(N2CCC3(CC2)CC(=O)N(CCCc2ccccc2)C3)c1C	-21%
CCNc1sc(S(C)(=O)=O)nc1S(=O)(=O)c1ccc(C)cc1	2%
O=C1NC(=NC2CCCCC2)C2(CCN([S+](=O)([O-])c3cccc(C(F)(F)F)c3)CC2)N1c1cccnc1	-18%
O=C(Nc1cnc(-c2ccc(F)cc2)nc1)c1ccco1	i
COc1cc(CNCCOc2cccnc2)ccc1OCC(O)CN1CCSCC1 (stereo not drawn)	i
COc1ccc(C(=O)NC(C(=O)NCC(C)C)C2CCN(C(=O)c3ccccc3C)CC2)cc1 (stereo not drawn)	i
CN1CC(=O)N(c2ccc(Cl)cc2)Cc2c(NCCCc3ccccc3)ncnc21	-10%
SMILES	Pf Dd2 inh
Cc1cc(Cn2cc3c4c(cccc42)[C@H](CC(C)C)N[C@H](C(=O)O)C3)no1	i
COCCCNc1ncccc1-c1cc(-c2ccccc2)nc2c(C)noc12	i
CC(=O)N1Cc2ccccc2CC2(CCN(Cc3ccccn3)C2)C1 (stereo not drawn)	-13%
CS(=O)(=O)N1CCCN(C(=O)CCCc2ccccc2)CCNC(=O)CC1c1ccccc1 (stereo not drawn)	-20%
O=C(NCCc1ccccc1)N1CCC2(CC1)CC(N1CCOCC1)CCO2 (stereo not drawn)	-25%
CCNC(=O)c1cc(NC(=O)C(C)C)cc2nc(C)ccc12	-4%
CCN(CC)c1cc(CCC(=O)N2CCN(c3cccc(OC)c3)CC2)ccn1	i
COc1ccc([C@H]2C[C@@H](O)[C@@H](O)[C@@H]2NCc2cnc3ccccc3c2)cc1	i
Cn1nc(C2CCCN(C(=O)CCc3ccccc3)C2)n(-c2ccccc2)c1=O (stereo not drawn)	-19%
CCN1C(=O)CCN(S(=O)(=O)CC)CC12CCOCC2	7%
CCN1CCN(CCCNC(=O)c2cnn(-c3ccc(C)cc3)c2C2CCN(C(=O)OC(C)(C)C)CC2)CC1	-4%
CCN(CC)C1CCOC2(CCN(C(=O)C3CC3)CC2)C1 (stereo not drawn)	7%
Cc1ccc(CN2CCCC3(COc4ccccc4C(=O)N3)C2)cc1 (stereo not drawn)	13µM*
CC(=O)N1CCN(c2ccnc(-c3nnc(C)n3C3CCCCC3)c2)CC1	-8%[44.1 µM]
CC1CCCCN1C(=O)c1cc(-c2ccc(Br)cc2)on1 (stereo not drawn)	42%
CN1CCCCCCN(C(=O)c2ccoc2)[C@H]2CCC[C@H]2C1=O	3%
CC(C)Cc1cc(C(=O)NCC2CCN(c3cnn(C)c(=O)c3)C2)no1 (stereo not drawn)	i
Cc1oc2c(c1C(=O)N1CCSCC1)CN(Cc1cccc(F)c1)CC2	11µM*
Cn1nc(C(=O)Nc2ccc3c(c2)C(=O)N2CCC[C@H]2C(=O)N3)c2ccccc21	-16%
CNC(=O)CCC[C@@H]1[C@H]2CCCN3CCC[C@@H](CN1C(C)=O)[C@@H]23	3%
C=CCc1cc(-c2c(-c3ccccc3)ncn2CCCO)cc(OC)c1O	i
CN1C[C@H](NCc2cccc(Cl)c2)CCC[C@@H](C(=O)NC2CC2)CC1=O	9%[44.1 µM]
COc1cc2nc(Nc3ccc(F)cc3)nc(N)c2cc1OC	2.5µM*
COc1ccccc1OCC(=O)NC1CC(=O)N(Cc2ccccc2Cl)C1 (stereo not drawn)	-18%
CN1CCCCCC(O)c2cc(C(=O)N3CCN(C4CCCCC4)CC3)ccc21 (stereo not drawn)	i
SMILES	Pf Dd2 inh
Cc1ccccc1Cn1nnc2c(=O)[nH]c(C3CCCN(C(=O)c4ccc(F)cc4)C3)nc21 (stereo not drawn)	-3%
CC(C)(C)C(=O)NCCc1noc(C2CC2)n1	21%
Cc1ncsc1CN1CCCCCCNC(=O)[C@@H]2CCC[C@@H]21	-2%
O=C1CC2(CCN(Cc3ccc(C(F)(F)F)cc3F)C2)C(=O)N1 (stereo not drawn)	-8%
COCc1nc(C2CCCN(C(=O)c3ccccc3F)C2)no1 (stereo not drawn)	34%
O=C(NC1CCCc2c1[nH]c1ccc(F)cc21)c1ccc2c(c1)OCO2 (stereo not drawn)	-17%
O=C1N[C@H](CCC(=O)N2CCCC2)C(=O)Nc2ccccc21	11%
Cn1cc(C(=O)N2CCN(c3ccccc3)CC2)c(=O)c2cc(S(=O)(=O)N3CCCC3)ccc21	1.6µM*
COc1ccc(OC2CN(Cc3ccc(NC(C)=O)cc3)C2)cc1	-3%
NCCCC(=O)N1CCCCC1c1nnc2n1CCNC2 (stereo not drawn)	-13%
COc1cc(OC)cc(C(=O)N2C[C@@H](F)C[C@H]2C(=O)N2CCCCC2)c1	24%
COc1ccc(-c2noc(CN(C(=O)C(C)Oc3ccc(C)cc3)C(C)C)n2)cc1 (stereo not drawn)	10µM*
COc1ccccc1CC(=O)N1CCCN(CCc2ccccc2)c2ccccc21	7.9µM*
Cc1cccc(Nc2nc(N)nc(CN3CC[C@@](O)(C4CCC4)[C@H](C)C3)n2)c1	8.9µM*
CN(C)S(=O)(=O)c1ccc(C(=O)NCCSc2c(-c3ccc(Cl)cc3)[nH]c3ccccc23)cc1	8.9µM*

Screening results as filed in PubChem BioAssay.
